The text below walks through data of ChEMBL document CHEMBL3988442, “University of Dundee, Small-Polar-MMV Screening Library” (2021).

Structures are written as SMILES.

Assay [1] concerns the target T1, Aspartate--tRNA(Asp/Asn) ligase (Mycobacterium tuberculosis (strain ATCC 25618 / H37Rv)) (UniProt P9WFW3). Further: in the data most compounds retested in dose-response had high values.
T1 sequence (whole entry): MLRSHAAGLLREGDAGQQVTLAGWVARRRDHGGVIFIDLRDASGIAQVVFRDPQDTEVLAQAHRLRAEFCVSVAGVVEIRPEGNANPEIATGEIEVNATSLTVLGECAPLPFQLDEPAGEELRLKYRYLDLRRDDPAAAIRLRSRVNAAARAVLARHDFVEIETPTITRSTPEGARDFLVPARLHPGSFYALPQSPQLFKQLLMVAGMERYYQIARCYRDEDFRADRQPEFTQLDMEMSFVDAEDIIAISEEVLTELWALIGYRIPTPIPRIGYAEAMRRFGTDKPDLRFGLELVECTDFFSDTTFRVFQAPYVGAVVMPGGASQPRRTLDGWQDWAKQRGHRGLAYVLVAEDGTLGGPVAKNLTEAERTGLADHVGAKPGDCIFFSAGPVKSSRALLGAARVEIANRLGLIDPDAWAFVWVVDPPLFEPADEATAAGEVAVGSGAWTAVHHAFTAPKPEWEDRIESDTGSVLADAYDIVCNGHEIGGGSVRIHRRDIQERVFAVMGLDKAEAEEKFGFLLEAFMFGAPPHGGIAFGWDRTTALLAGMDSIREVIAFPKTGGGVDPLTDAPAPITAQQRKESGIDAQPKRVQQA
Briefly: Assay for Asp RNA synthetase-1 from Mycobacterium tuberculosis. The class given is functional. On the set-up: scale not given: direction of the effect not stated beside the values. The note with it: 30 µM.

Assay [2] concerns the target Shiga toxin 2 (Escherichia coli O157:H7) (UniProt P09385+P09386). Description: E. coli 0.157:H7 Shiga Toxin SOP - stx2 screening assay. The note with it: 30 µM. Details: scale not given: direction of the effect not stated beside the values. The class given is functional.

Take `Cc1cc(CN2CCCC(C)(CO)C2)ccc1F` (configuration not stated): the figures for the Percent Effect in assay [1] and in assay [2] were -3.62% and 14.3%, respectively.
Take `CC(=O)N1CCN(C(=O)CN2CCc3c(ncn3C3CC3)C2)CC1`: the Percent Effect was 1.82% in assay [1] and -27.5% in assay [2].
`O=C1CN(Cc2ccc(-c3ccccc3C(=O)O)cc2)CCN1`: the Percent Effect was determined as 5.6% in assay [1] and 43.1% in assay [2].
In the case of `O=C(c1cc(F)ccc1F)C1CCN(C(=O)c2ccc(=O)[nH]n2)CC1`, the Percent Effect in assay [1] worked out at 0.519%; in assay [2], 28.6%.
The matching figures for `CN(Cc1ccc2c(c1)OCCO2)C(=O)NCCc1cnn(C)c1`: 3% and 26.7%.
Regarding `CCn1cnnc1C1CCN(C(=O)COc2ccccc2)CC1`, the results for the Percent Effect in assay [1] and in assay [2] were -1.18% and -10%, respectively.
With `CN(C)c1ncnc2c1CCN(CC1CCOC1)CC2` (configuration not stated), the Percent Effect in assay [1] was -1.82%; in assay [2], -26.9%.
As to `COCCN1CCC2(CCN(Cc3nccs3)CC2)C1=O`, the Percent Effect in assay [1] was 3.12%; in assay [2], -8.73%.
As to `COc1cc(C)nc(N2CCN(C(=O)c3ccc[nH]3)CC2)n1`, the values for the Percent Effect in assay [1] and in assay [2] were 1.55% and 11.2%, respectively.
The matching figures for `CNC(=O)c1cccnc1Oc1ccccc1`: -3% and 8.4%.
Regarding `CC1=N[C@@]2(CC[C@@H]3CN(S(=O)(=O)CC(C)C)C[C@@H]32)C(=O)N1CC(C)C`, the Percent Effect in assay [1] was -0.749%; in assay [2] it was 9.05%.
In the same order, the values of `CC(=O)NCCNC(=O)c1sc(-c2ccc(Cl)s2)nc1C` are 7.28% and 8.5%.
In the case of `Cc1ccc(C(=O)N2CCN(CCC(C)(C)C)CC2)c(=O)[nH]1`, the figures for the Percent Effect in assay [1] and in assay [2] were -4.54% and 1.57%, respectively.
In the same order, the values of `Cc1ccc(C)c(-n2ccc3nc(N4CCCC4)ncc3c2=O)c1` are -4.04% and -36.3%.
On to `CCc1nc(CN2CCCN(C(=O)COCC3CC3)CC2)cs1`, for which the Percent Effect in assay [1] is -3.19%; in assay [2] it was -49.1%.
Consider `O=C1[C@H]2CC[C@H](CN(Cc3ccccc3OC(F)F)C2)N1CC1CC1`, for which the figures for the Percent Effect in assay [1] and in assay [2] were 4.85% and 7.93%, respectively.
In the case of `Cc1n[nH]c(C)c1NC(=O)CN1CCOC(Cn2cccn2)C1` (configuration not stated), the values for the Percent Effect in assay [1] and in assay [2] were -0.605% and 31.6%, respectively.
Turning to `NC(=O)C1CCN(C(=O)c2ccn(-c3ccc(F)cc3)n2)C1` (configuration not stated), the Percent Effect was 9.24% in assay [1] and 3.03% in assay [2].
In the same order, the values of `COc1ccccc1OCC(=O)Nc1ncccc1Cl` are -0.641% and 1.67%.
With `CCn1nc(C(=O)N2CCCC(n3cncn3)C2)ccc1=O` (configuration not stated), the results for the Percent Effect in assay [1] and in assay [2] were -5.19% and 18.8%, respectively.
In the same order, the values of `Cc1noc(C2CCCCN2C(=O)NC2CCCC2)n1` (configuration not stated) are 5.06% and -14.7%.
In the same order, the values of `Cc1csc(CCCNC(=O)[C@H]2CNC[C@@H](C(=O)N3CCCC3)C2)n1` are -3.08% and -2.63%.
Turning to `CC(Nc1cccc(CN2CCOC2=O)c1)C(=O)N1CCNC1=O` (configuration not stated), the results for the Percent Effect in assay [1] and in assay [2] were -0.922% and -28.6%, respectively.
For `CN1CC(c2ccccc2)CC12CCN(C(=O)c1ccc(F)cc1)CC2` (configuration not stated), the Percent Effect in assay [1] was -1.84%; in assay [2], 11.8%.
In the case of `CN(C)CC(=O)N1CCCC2(CCC(=O)N(CCc3c[nH]cn3)C2)C1` (configuration not stated), the Percent Effect in assay [1] was 0.773%; in assay [2], -43.1%.
As to `CN(C)S(=O)(=O)N1CCN(c2nccc(C(F)(F)F)n2)CC1`, the Percent Effect in assay [1] is -6.64%; in assay [2], -2.87%.
The matching figures for `c1cnn(CC2CN(CC3CCCC3)CCO2)c1` (configuration not stated): -6.1% and -0.337%.
The matching figures for `CC(C)c1nc(CC(=O)N2CCCC(n3cncn3)C2)cs1` (configuration not stated): -4.06% and -31%.
For the molecule `COc1ccc(-c2nc(CN3CCN(CCO)CC3)co2)cc1`, the figures for the Percent Effect in assay [1] and in assay [2] were -0.607% and -96.9%, respectively.
`Cc1ccc(CN2CCCn3nnc(COCC4CC4)c3C2)s1`: the Percent Effect was -4.16% in assay [1] and 0.0593% in assay [2].
In the same order, the values of `CSc1sc(NC(=O)Cc2c(C)nc(C)[nH]c2=O)nc1C` are -2.08% and -7.28%.
Regarding `COc1ccc(NCc2nc(=O)n(CCC(C)C)[nH]2)cc1`, the Percent Effect in assay [1] is -2.01%; in assay [2] it was 5.42%.
Consider `O=C(NCCNc1ccc(C(F)(F)F)cn1)c1cncc(Br)c1`, for which the Percent Effect in assay [1] worked out at 3.26%; in assay [2], 28.2%.
For the molecule `O=C(c1ccsc1)N1CCCC(c2cc(C(F)(F)F)[nH]n2)C1` (configuration not stated), the Percent Effect in assay [1] came out at 7.19%; in assay [2], 28%.
For the molecule `CC(C)(C(=O)NCC1CC1)c1ccccc1F`, the results for the Percent Effect in assay [1] and in assay [2] were -1.98% and -2.97%, respectively.
Take `COc1cc(NC(=O)c2cc(C)sc2C)c(C(=O)N(C)C)cc1OC`: the values for the Percent Effect in assay [1] and in assay [2] were 7.46% and -44.2%, respectively.
With `O=C(NCCN1CCOCC1)c1ccc(-n2ccc3ccccc32)s1`, the figures for the Percent Effect in assay [1] and in assay [2] were 3.45% and -47.9%, respectively.
Consider `Cc1nn(C)c(C)c1C1CCCN1CCCc1nc2ccccc2o1` (configuration not stated), for which the Percent Effect in assay [1] amounted to 3.71%; in assay [2], 7.57%.
`Cc1nsc(C(=O)N2CCc3ccccc3C2)n1`: the Percent Effect in assay [1] was -2.11%; in assay [2], -13.9%.
Take `CCOc1cccc2c1OCC(C(=O)NS(=O)(=O)Cc1ccccc1)=C2`: the Percent Effect in assay [1] was -0.211%; in assay [2] it was 23.7%.
The matching figures for `CCOc1ncccc1NC(=O)N1CCN(c2cccc(C)c2C)CC1`: 1.92% and 38.1%.
For `CC(C)n1cnc2c1C(C(=O)NCCC#N)N(Cc1ccccc1)CC2` (configuration not stated), the Percent Effect in assay [1] was -1.11%; in assay [2] it was -31.8%.
Take `Cn1c(C(F)(F)F)nn(CCNC(=O)CSCc2ccccc2)c1=O`: the Percent Effect was -5.63% in assay [1] and 4.5% in assay [2].
Consider `c1ccc(C(OCCNC2CCc3ncnn3C2)c2ccccc2)cc1` (configuration not stated), for which the Percent Effect in assay [1] was 2.94%; in assay [2], -14.7%.
With `CCN(CC)C(CNS(=O)(=O)c1ccc(C(=O)NC)cc1)c1ccco1` (configuration not stated), the values for the Percent Effect in assay [1] and in assay [2] were -2.1% and -17.4%, respectively.
As for `O=C(Cn1cc(I)cn1)N1CCCC1`, the Percent Effect in assay [1] was -4.62%; in assay [2], -0.574%.
As for `Fc1cccc(CN2CCC(c3n[nH]c4ncccc34)CC2)c1F`, the figures for the Percent Effect in assay [1] and in assay [2] were -3.17% and -6.18%, respectively.
As to `CC(=O)N(Cc1noc(C)n1)C1CCN(Cc2ccncc2Cl)C1` (configuration not stated), the results for the Percent Effect in assay [1] and in assay [2] were 1.27% and -3.88%, respectively.
In the same order, the values of `CCc1nnsc1C(=O)NC1CCN(c2ccccn2)CC1` are -5.57% and -24.7%.
In the case of `COc1ccccc1OCC(=O)NS(=O)(=O)c1ccc(Br)s1`, the values for the Percent Effect in assay [1] and in assay [2] were 2.43% and -0.0881%, respectively.
In the same order, the values of `c1coc(CN2Cc3nccn3CC(Cn3cncn3)C2)c1` (configuration not stated) are -0.866% and -9.64%.
